This is an account of results in PubChem BioAssay.

SMILES strings stand for the structures. Activity calls are given as the source filed them. Unless noted, the rule behind the calls is not given here.

A short description of experiment [1]: compounds binding Alexa647 anti-His antibody – biochemical, small-molecule microarray, 635 nm fluorescence, artefact control for SMM control protein annotation, primary screen (AID 1128).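 Note: score merges feature fluorescence with signal-to-noise for each printed compound spot.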 The conditions noted are these: higher = more signal.
The test system of experiment [2] is Human papillomavirus type 1a E7 protein (residues 1-88). Put plainly: HPV1a E7 small-molecule binders, primary screen, biochemical, small-molecule microarray, residues 1-88, 635 nm (AID 1129). The conditions noted are these: small-molecule microarray binding, fluorescence 635 nm; higher = more signal.
Experiment [3] deals with Focal adhesion kinase 1 (Homo sapiens) (UniProt Q05397). Put plainly: PTK2 protein binding on printed compound slides – biochemical, small-molecule microarray, 635/667 nm fluorescence, BSA, DTT, primary screen (AID 1130).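 Note: composite of spot emission at 667 nm and signal to noise over triplicate slides.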 The conditions noted are these: 635 nm fluorescence, higher = more signal.
In experiment [4] the test system is Fibrinogen (Alexa647-labelled). The experiment can be described thus: Alexa647-fibrinogen binding to printed small molecules – biochemical, small-molecule microarray, 635/667 nm fluorescence, artefact control for SMM control-protein annotation, profiling panel (AID 1131).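 Note: z-score merges 667 nm fluorescence with per-spot signal-to-noise over triplicate slides.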 The following applies: fibrinogen-A647 binding fluorescence, higher = more signal.
Experiment [5] addresses Follistatin (Homo sapiens) (UniProt P19883). Put plainly: FST protein binding to printed compounds – biochemical, small-molecule microarray, 635/667 nm fluorescence, primary screen (AID 1132). The following applies: 635 nm fluorescence, higher = more signal.
The target of experiment [6] is Fibroblast growth factor 2 (Homo sapiens) (UniProt P09038). The experiment can be described thus: basic fibroblast growth factor binding to printed compounds – biochemical, small-molecule microarray, 635/667 nm fluorescence, primary screen (AID 1133). The conditions noted are these: FGF2, fluorescence 635/667, higher = more signal.
Experiment [7] can be described thus: JC-1 mitochondrial potential readout, lung cancer cells – cell-based, A549, JC-1 fluorescence, basal, 24 h, 100 nL, profiling panel (AID 1138).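 Note: A549 lung adenocarcinoma cells under basal conditions with no added stimulus; test concentration not given here.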 The conditions noted are these: higher = more signal.
The next experiment relates to Lefty1. Put plainly: Lefty1 protein binding to printed compounds – biochemical, small-molecule microarray, 635/667 nm fluorescence, primary screen (AID 1139). The conditions noted are these: fluorescence 635/667, higher = more signal.
Experiment [8] relates to wheat germ agglutinin (Triticum aestivum), Alexa647-labelled. The experiment can be described thus: Alexa647-WGA lectin binding to printed small molecules – biochemical, small-molecule microarray, 635/667 nm fluorescence, artefact control for SMM control-protein annotation, profiling panel (AID 1140).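 Note: score merges 667 nm feature emission with signal to noise over triplicate slides.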 The conditions noted are these: WGA-A647 binding, 635 nm fluorescence, higher = more signal.

Experiment [9] addresses Luciferin 4-monooxygenase (Photinus pyralis) (UniProt P08659). Put plainly: inhibition of purified Photinus pyralis luciferase – biochemical, luminescence, purified enzyme, 2006 set, primary screen (AID 1141).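 Note: cell-free assay with purified firefly luciferase at 100 ng per well in PBS; test concentration not given here.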 The conditions noted are these: purified firefly luciferase, SteadyGlo luminescence, 30 min; higher = more signal, called active from +8 up or from −8 down.
For experiment [10], the system named is Wnt5a (protein binding on small-molecule microarray). The experiment can be described thus: small molecules binding Wnt5a protein – biophysical, small-molecule microarray, 635/667 nm fluorescence, primary screen (AID 1142).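 Note: fluorescence read at 667 nm with signal to noise per printed feature.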 The following applies: 635 nm fluorescence, higher = more signal.
A short description of experiment [11]: ATP-based viability of Huh7 replicon cells – cell-based, CellTiter-Glo luminescence, basal, 48 h, cytotoxicity control for HCV replication inhibitor project, primary screen (AID 1143).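 Note: Huh7 hepatoma cells carrying a hepatitis C replication reporter with no stimulus; test concentration not given here.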 The following applies: higher = more signal, called active from +8 up or from −8 down. On the technique in general: In antiviral work, replicon cells carry a viral genome segment that copies itself.

Experiment [12] is described as follows: Pseudomonas biofilm growth suppression – PAO1 strain, BacTiter-Glo luminescence, LB-PBS, primary screen (AID 1144). The conditions noted are these: P. aeruginosa PAO1 biofilm, 12 h, higher = more signal.
Experiment [13] in a line: basal CRE-LacZ reporter activity in PC12 – cell-based, unstimulated, primary screen (AID 1145). The following applies: no forskolin, luminescence, 4.5 h, higher = more signal, called active from +8 up or from −8 down.
Experiment [14] is described as follows: forskolin-driven CRE-LacZ activity in PC12 – cell-based, CRE-LacZ reporter, forskolin-stimulated, primary screen (AID 1146).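 Note: PC12 cells with 6xCRE LacZ reporter stimulated by forskolin 10 µM; beta-galactosidase reporter signal reflecting CREB driven transcription.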 The following applies: luminescence, 4.5 h, higher = more signal, called active from +8 up or from −8 down.
Experiment [15] has as its target Streptavidin (Streptomyces avidinii) (UniProt P22629). Put plainly: compounds binding control protein streptavidin – biophysical, small-molecule microarray, 635/667 nm fluorescence, artefact control for SMM compound annotation, primary screen (AID 1147).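 Note: signal reflects streptavidin binding to arrayed compounds as a control protein.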 The following applies: higher = more signal.
A short description of experiment [16]: probe aInhba binding on compound microarray – biochemical, small-molecule microarray, 635/667 nm fluorescence, primary screen (AID 1148).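 Note: score merges 667nm spot fluorescence with signal-to-noise for antibody binding to printed compounds.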 The following applies: higher = more signal.
Experiment [17] has as its target Torsin-1A (Homo sapiens) (UniProt O14656). Put plainly: TOR1A wild-type binding on microarray – cell lysate, small-molecule microarray, lysate, 635/667 nm, primary screen (AID 1149). The following applies: COS7 hTOR1A-WT lysate, 635 nm fluorescence, higher = more signal.
The target is the same in experiment [18]. The experiment can be described thus: torsin A mutant lysate binding on microarrays – cell lysate, small-molecule microarray, COS7 lysate, 635/667 nm fluorescence, primary screen (AID 1150).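 Note: score pools 667 nm emission and signal to noise measuring lysate protein binding.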 The conditions noted are these: COS7 hTOR1A mutant lysate, 635 nm fluorescence, higher = more signal.
Experiment [19] has as its system Sonic hedgehog protein (Shh). The experiment can be described thus: Sonic hedgehog microarray binding compounds – biochemical, small-molecule microarray, 635/667 nm fluorescence, primary screen (AID 1151).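 Note: Shh protein binding to compounds spotted on small-molecule microarray slides; score combines spot fluorescence intensity with signal-to-noise across triplicate slides.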 The conditions noted are these: 635 nm fluorescence, higher = more signal.

Sequence of Fibroblast growth factor 2 (Homo sapiens) (P09038 whole entry, looked up): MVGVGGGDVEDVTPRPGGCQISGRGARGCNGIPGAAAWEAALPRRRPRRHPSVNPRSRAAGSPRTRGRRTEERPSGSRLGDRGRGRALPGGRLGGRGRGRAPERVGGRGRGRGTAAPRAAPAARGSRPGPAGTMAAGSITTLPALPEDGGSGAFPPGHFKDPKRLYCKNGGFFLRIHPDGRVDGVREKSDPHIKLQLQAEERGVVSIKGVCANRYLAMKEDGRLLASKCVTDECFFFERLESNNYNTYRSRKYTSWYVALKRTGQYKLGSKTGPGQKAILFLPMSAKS
Sequence of Streptavidin (Streptomyces avidinii) (P22629 whole entry, looked up): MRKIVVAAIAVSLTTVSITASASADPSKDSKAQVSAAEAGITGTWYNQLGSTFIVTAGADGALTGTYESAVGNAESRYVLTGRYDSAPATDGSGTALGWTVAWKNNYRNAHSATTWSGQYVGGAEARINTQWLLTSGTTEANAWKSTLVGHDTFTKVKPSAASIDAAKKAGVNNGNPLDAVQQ
Sequence of Luciferin 4-monooxygenase (Photinus pyralis) (P08659 whole entry, looked up): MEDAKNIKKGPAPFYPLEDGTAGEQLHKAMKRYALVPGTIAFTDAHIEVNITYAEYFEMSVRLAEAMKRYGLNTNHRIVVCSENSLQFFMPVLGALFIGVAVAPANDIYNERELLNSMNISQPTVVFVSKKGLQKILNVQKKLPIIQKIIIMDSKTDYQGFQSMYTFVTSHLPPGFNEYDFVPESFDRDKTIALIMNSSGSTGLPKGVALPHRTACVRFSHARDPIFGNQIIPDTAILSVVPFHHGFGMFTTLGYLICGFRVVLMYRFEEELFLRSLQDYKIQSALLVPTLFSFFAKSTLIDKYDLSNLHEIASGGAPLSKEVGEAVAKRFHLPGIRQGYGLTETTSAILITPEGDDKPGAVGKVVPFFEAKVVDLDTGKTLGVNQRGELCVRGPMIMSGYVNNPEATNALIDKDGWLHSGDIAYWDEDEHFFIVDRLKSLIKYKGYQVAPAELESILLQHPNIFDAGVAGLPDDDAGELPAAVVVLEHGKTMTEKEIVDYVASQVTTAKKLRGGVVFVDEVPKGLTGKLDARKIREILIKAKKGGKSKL
Sequence of Follistatin (Homo sapiens) (P19883 whole entry, looked up): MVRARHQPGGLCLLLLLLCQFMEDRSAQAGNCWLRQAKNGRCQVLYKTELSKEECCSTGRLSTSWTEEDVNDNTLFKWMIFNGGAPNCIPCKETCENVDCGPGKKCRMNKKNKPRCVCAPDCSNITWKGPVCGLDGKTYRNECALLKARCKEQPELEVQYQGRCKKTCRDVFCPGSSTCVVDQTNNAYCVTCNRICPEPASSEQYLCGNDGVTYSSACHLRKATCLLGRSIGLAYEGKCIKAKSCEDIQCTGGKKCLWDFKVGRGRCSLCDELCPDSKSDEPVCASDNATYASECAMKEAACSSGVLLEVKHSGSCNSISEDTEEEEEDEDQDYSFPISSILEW
Sequence of Focal adhesion kinase 1 (Homo sapiens) (Q05397 whole entry, looked up): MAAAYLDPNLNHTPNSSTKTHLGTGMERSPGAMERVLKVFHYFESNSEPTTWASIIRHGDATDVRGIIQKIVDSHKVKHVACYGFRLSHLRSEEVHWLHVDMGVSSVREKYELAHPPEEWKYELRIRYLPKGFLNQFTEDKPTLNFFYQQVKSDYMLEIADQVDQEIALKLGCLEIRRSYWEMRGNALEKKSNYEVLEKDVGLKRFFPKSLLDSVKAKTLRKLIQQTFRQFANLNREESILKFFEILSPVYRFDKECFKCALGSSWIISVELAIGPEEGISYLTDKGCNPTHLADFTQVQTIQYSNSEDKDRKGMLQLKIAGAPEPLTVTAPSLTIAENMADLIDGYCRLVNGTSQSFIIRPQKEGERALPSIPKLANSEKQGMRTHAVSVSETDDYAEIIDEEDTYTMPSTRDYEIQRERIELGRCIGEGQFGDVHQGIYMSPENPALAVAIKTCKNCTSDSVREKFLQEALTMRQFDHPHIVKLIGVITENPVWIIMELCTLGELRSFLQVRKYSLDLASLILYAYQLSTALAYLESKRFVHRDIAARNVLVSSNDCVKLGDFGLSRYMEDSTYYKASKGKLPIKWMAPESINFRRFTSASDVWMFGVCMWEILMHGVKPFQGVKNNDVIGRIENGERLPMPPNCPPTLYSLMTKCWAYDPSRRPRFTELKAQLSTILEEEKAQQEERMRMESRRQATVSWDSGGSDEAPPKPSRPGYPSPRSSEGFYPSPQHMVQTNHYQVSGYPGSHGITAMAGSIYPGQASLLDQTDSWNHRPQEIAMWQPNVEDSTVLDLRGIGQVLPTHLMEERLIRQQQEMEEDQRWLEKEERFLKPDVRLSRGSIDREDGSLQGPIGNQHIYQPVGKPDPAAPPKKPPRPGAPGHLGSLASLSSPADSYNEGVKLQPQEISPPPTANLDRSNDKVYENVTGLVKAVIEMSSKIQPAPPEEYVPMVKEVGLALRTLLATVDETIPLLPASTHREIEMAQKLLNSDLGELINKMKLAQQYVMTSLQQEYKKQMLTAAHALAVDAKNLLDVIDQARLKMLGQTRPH
Sequence of Torsin-1A (Homo sapiens) (O14656 whole entry, looked up): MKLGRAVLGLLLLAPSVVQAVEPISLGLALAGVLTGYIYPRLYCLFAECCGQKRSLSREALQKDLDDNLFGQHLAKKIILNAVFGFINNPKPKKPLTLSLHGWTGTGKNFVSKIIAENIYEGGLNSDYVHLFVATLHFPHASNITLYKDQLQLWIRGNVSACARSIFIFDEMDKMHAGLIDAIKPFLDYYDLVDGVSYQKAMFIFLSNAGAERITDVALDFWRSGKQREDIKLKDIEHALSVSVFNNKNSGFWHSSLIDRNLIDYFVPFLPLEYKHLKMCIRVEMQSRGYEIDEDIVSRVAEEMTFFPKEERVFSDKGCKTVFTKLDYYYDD

Take `C=C(COC)/C(=C/C[C@@H](OC(=O)c1ccncc1)c1ccccc1OCCO)c1cc(C(=O)OC)ccc1OC`: the composite z-score is -1.25 in [1]; -0.975 in experiment [2]; -0.478 in [3]; -1.5 in experiment [4]; 0.249 in experiment [5]; -0.203 in experiment [6]. Moreover, the composite z-score in the experiment with Lefty1 was -0.247; in experiment [8], -1.12; in experiment [10], -0.146; in [15], -0.409; in [16], -0.0762; with Torsin-1A (Homo sapiens) [17] it was 0.758. Besides, the composite z-score was -0.103 with Torsin-1A (Homo sapiens) [18] and 0.249 in experiment [19]. Also, the z-score in experiment [7] was 2.02; in experiment [9], -2.4 (inactive); in [11], -1.88 (inactive); in experiment [12], 0.454 (inactive); in [13] it was 14.7 (active); in [14], 3.84 (inactive).

`C=CCN1C(=O)[C@]2(O[C@H](CCO)[C@@H]([Si](C)(C)c3ccc(OC)cc3)[C@@H]2C)c2cc(N3C(=O)COc4ccccc43)ccc21`: the composite z-score in experiment [1] was found to be 1.3; in experiment [2] it was 0.853; in [3], 0.179; in experiment [4], 0.55; in experiment [5], 0.618; in experiment [6], 0.405. The composite z-score with Lefty1 was 0.465; in experiment [8], 0.441; in experiment [10] it was 0.01; in experiment [15], 0.435; in [16], -0.0245; with Torsin-1A (Homo sapiens) [17] it was -0.339. For the same compound, the composite z-score was 0.072 with Torsin-1A (Homo sapiens) [18] and 1.18 in experiment [19]. For the same compound, the z-score in [7] is -1.46; in [9] it was -0.401 (inactive); in experiment [11], -8.07 (active); in [12] it was 0.518 (inactive); in experiment [13], 27.2 (active); in [14], -3.5 (inactive).

As to `C=C(CCCC)C(=O)CC[C@@H](OC(=O)c1cccnc1)c1ccc(OCCO)cc1`, the composite z-score in [1] is 0.0583; in experiment [2], 0.581; in experiment [3], -0.471; in experiment [4], -0.0496; in experiment [5], 1.47; in experiment [6] it was 1.56. Besides, the composite z-score is 1.57 in the experiment with Lefty1; 0.363 in experiment [8]; 1.08 in [10]; -0.444 in [15]; 0.0857 in [16]; 1.12 in the experiment with Torsin-1A (Homo sapiens) [17]. Further, the composite z-score is 0.507 in the experiment with Torsin-1A (Homo sapiens) [18] and 2.35 in [19]. For the same compound, the z-score in experiment [7] was 0.335; in experiment [9], -3.15 (inactive); in experiment [11], -2.32 (inactive); in [12], 0.383 (inactive); in experiment [13] it was 11.5 (active); in experiment [14], 1.62 (inactive).

For the compound `COC(=O)c1c2oc(c1C(=O)OC)C(=O)N1CCC[C@H]1Cn1nncc1CN(Cc1ccccc1)C(=O)N[C@H](CO)CC2`, the composite z-score was 0.328 in experiment [1]; -0.243 in experiment [2]; 0.291 in [3]; 0.676 in experiment [4]; 0.423 in experiment [5]; 1.04 in [6]. Also, the composite z-score with Lefty1 is 0.783; in experiment [8], 0.18; in experiment [10], 0.533; in [15] it was 0.0789; in experiment [16], -0.0448; with Torsin-1A (Homo sapiens) [17], -0.14. Also, the figures for the composite z-score (with Torsin-1A (Homo sapiens) [18]; in experiment [19]) were -0.0715 and 0.658, respectively. For the same compound, the z-score in experiment [7] was 0.39; in [9] it was -1.29 (inactive); in [11] it was 0.246 (inactive); in experiment [12], -0.294 (inactive); in experiment [13], 0.251 (inactive); in [14] it was -0.147 (inactive).

Consider `COc1ccc([Si](C)(C)[C@H]2[C@H](CC(=O)N3CCC[C@H]3CO)O[C@@]3(C(=O)N(Cc4ccc(N5CCC5=O)cc4)c4ccccc43)[C@@H]2C)cc1`, for which the composite z-score worked out at 1.54 in experiment [1]; 1.19 in [2]; 0.559 in experiment [3]; 0.898 in [4]; 1.35 in [5]; 1.73 in experiment [6]. Besides, the composite z-score in the experiment with Lefty1 is 1.56; in experiment [8], 0.211; in experiment [10], 0.699; in experiment [15], 0.39; in experiment [16] it was -0.0523; with Torsin-1A (Homo sapiens) [17] it was 1.1. Besides, the composite z-score with Torsin-1A (Homo sapiens) [18] is 0.43; in experiment [19], 1.77. Also, the z-score in [7] was 1.51; in experiment [9], -0.509 (inactive); in experiment [11] it was -5.51 (inactive); in [12], 0.0292 (inactive); in [13] it was 0.18 (inactive); in experiment [14], -0.404 (inactive).
